Data on 13 compounds can be found in PubChem BioAssay.

Molecules are shown by their SMILES. Active and inactive are the calls of the source.

A short description of assay [1]: E. coli DRC41 culture turbidity changes, primary screen, E. coli filamentation inducer project, strain DRC41, OD650, 48 h (AID 1152).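 Also: E. coli MC1000 strain DRC41 lacking acrAB efflux pump and sulA.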 The settings on record: E. coli DRC41 (acrAB sulA), higher = more signal, called active from +8 up or from −8 down.
Assay [2] is described as follows: small-molecule binders of probe aLefty1, primary screen, biochemical, small-molecule microarray, 635/667 nm fluorescence (AID 1153).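 Also: score merges spot fluorescence with signal-to-noise ratio from the scanned slide images.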 The settings on record: higher = more signal.
Assay [3] is described as follows: PSAC antagonists in infected red cells, primary screen, cell-based, P. falciparum Indochina, OD700, 1 h (AID 1154). The following applies: P. falciparum Indochina infected RBC osmotic lysis, higher = more signal, called active from +8 up or from −8 down.
Assay [4] is described as follows: PSAC antagonists in infected red cells, primary screen, cell-based, P. falciparum Indochina, OD700, 2 h (AID 1155).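 Also: lysis reports solute entry through the parasite surface anion channel PSAC; channel blockers reduce lysis of infected cells.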 The following applies: P. falciparum Indochina infected erythrocytes, osmotic lysis OD700; higher = more signal, called active from +8 up or from −8 down.
Assay [5] can be described thus: osmotic lysis modulators in infected erythrocytes, primary screen, PSAC antagonist project, cell-based, P. falciparum Indochina, OD700, 3 h (AID 1156). The following applies: higher = more signal, called active from +8 up or from −8 down.
Assay [6] can be described thus: PSAC antagonists in infected red cells, primary screen, cell-based, P. falciparum Indochina, OD700, 18 h (AID 1157). The settings on record: P. falciparum Indochina infected erythrocytes, osmotic lysis OD700, 18 h; higher = more signal, called active from +8 up or from −8 down.
Assay [7] can be described thus: modulators of S6 phosphorylation in cells, primary screen, cell-based, A549, cytoblot, luminescence, serum-stimulated (AID 1158).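 Also: serum-stimulated A549 lung adenocarcinoma cells; signal is phosphorylated S6 detected by cytoblot immunostaining with HRP secondary.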 The following applies: A549 phospho-S6 cytoblot, 5 h, higher = more signal.
In assay [8] the target is NADPH oxidase 2 (Homo sapiens) (UniProt P04839). Nature of the assay: NOX2-dependent H2O2 signal modulators, primary screen, NOX inhibitor project, cell-based, HEK293-NOX2, PMA-stimulated, Amplex Red fluorescence (AID 1159). Also: test concentration not given here. The settings on record: 45 min, higher = more signal, called active from +8 up or from −8 down.
NADPH oxidase 2 (Homo sapiens), sequence (P04839 whole entry, looked up): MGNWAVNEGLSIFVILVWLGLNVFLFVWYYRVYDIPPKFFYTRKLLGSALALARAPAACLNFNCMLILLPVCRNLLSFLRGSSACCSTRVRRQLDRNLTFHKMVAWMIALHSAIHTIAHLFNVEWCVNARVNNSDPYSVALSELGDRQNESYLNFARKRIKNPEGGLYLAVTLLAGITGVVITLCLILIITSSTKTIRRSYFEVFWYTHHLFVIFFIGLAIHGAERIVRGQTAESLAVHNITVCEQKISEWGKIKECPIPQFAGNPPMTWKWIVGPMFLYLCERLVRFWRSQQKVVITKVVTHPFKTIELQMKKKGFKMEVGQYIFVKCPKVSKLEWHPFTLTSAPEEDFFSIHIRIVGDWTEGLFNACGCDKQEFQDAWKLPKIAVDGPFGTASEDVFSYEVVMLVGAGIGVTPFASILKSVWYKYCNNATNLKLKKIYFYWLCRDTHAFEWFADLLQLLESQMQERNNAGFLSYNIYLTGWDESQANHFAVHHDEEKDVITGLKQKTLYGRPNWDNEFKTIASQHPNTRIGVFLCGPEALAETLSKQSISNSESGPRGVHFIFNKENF
For assay [9], the target named is NADPH oxidase 4 (Homo sapiens) (UniProt Q9NPH5). Nature of the assay: NOX4-dependent H2O2 signal modulators, primary screen, NOX inhibitor project, cell-based, HEK293-NOX4, tetracycline-induced, Amplex Red fluorescence (AID 1160). The following applies: 45 min, higher = more signal, called active from +8 up or from −8 down.
NADPH oxidase 4 (Homo sapiens), sequence (Q9NPH5 whole entry, looked up): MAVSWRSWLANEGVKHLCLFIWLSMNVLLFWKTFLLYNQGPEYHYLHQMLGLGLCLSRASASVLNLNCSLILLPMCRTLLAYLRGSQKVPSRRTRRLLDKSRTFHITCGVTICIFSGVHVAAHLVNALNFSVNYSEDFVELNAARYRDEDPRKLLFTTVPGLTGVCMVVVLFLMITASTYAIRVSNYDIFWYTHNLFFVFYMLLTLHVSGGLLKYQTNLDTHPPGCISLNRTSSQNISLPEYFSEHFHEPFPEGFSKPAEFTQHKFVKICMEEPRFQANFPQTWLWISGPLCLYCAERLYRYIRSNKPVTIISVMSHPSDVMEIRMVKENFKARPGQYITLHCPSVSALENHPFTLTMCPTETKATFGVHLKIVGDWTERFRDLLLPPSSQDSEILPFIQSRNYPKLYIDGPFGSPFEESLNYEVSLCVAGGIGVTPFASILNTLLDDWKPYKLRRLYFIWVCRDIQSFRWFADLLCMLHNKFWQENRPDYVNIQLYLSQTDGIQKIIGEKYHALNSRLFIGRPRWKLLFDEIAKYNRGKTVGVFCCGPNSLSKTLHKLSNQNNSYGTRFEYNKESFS
The target in assay [10] is NADPH oxidase 5 (Homo sapiens) (UniProt Q96PH1). Nature of the assay: NOX5-dependent H2O2 signal modulators, primary screen, NOX inhibitor project, cell-based, HEK293-NOX5, Amplex Red fluorescence (AID 1161). The following applies: HEK293-NOX5, ionomycin, 45 min, higher = more signal.
NADPH oxidase 5 (Homo sapiens), sequence (Q96PH1 whole entry, looked up): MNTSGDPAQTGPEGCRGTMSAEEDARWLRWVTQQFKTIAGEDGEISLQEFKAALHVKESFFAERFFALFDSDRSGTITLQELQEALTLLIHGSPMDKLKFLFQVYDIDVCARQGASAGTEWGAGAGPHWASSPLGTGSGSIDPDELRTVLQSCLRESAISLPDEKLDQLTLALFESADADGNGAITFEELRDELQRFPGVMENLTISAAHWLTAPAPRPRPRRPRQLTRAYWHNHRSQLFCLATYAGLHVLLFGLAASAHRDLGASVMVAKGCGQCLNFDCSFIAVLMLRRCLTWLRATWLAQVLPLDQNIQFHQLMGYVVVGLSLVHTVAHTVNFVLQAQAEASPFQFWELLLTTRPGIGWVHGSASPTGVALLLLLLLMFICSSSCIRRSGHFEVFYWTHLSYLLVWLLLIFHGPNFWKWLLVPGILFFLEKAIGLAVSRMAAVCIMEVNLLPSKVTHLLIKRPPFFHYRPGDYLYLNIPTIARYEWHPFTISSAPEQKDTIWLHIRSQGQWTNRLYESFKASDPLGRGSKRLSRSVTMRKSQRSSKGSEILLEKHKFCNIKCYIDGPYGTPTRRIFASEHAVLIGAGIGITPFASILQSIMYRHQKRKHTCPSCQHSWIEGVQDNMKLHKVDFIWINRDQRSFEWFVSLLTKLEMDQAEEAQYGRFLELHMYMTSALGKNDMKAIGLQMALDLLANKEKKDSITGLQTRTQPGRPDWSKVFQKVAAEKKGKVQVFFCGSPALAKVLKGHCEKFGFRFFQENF

As for `C=CCOC(=O)[C@H]1[C@@H]2C(=O)O[C@@H](c3ccccc3)[C@@H](c3ccccc3)N2[C@@H](c2ccc(OCCOC(=O)[C@H]3C[C@H]4C(=O)N[C@@H](CCCCN(C)C)C(=O)N4[C@H]3c3ccc(O)cc3)cc2)[C@]12C(=O)Nc1ccc(I)cc12`, the z-score in assay [1] is -0.635 (inactive); in assay [3], 5.21 (inactive); in assay [4], 1.13 (inactive); in [5], -0.286 (inactive); in assay [6] it was 0.522 (inactive); in [7] it was -0.236. Moreover, the z-score is 2.18 (inactive) in assay [8], 1.06 (inactive) in assay [9] and 1.72 in assay [10]. The compound also displayed a composite z-score in [2] of 0.461.

For the compound `C=C[C@H](OC)[C@@H](OC(=O)Nc1ccc(OC)cc1)c1ccc(O)c(F)c1`, the z-score was 0.496 (inactive) in assay [1]; 4.19 (inactive) in assay [3]; 0.484 (inactive) in assay [4]; -0.433 (inactive) in assay [5]; 0.253 (inactive) in assay [6]; -0.102 in assay [7]. In addition, the z-score in assay [8] was -1.5 (inactive); in assay [9], 1.1 (inactive); in assay [10], 5.13. Besides, the composite z-score in [2] was 0.0921.

In the case of `COCCOC(=O)N1C(=O)[C@@]2(c3cc(C#Cc4ccc(OC)cc4)ccc31)[C@H](c1ccccc1OCCO)N1[C@H](c3ccccc3)[C@H](c3ccccc3)OC(=O)[C@H]1[C@@H]2C(=O)NC[C@H](O)c1ccccc1`, the z-score in assay [1] is 0.216 (inactive); in [3], 2.92 (inactive); in assay [4], 2.16 (inactive); in [5] it was -0.76 (inactive); in assay [6], 0.804 (inactive); in assay [7], -0.325. Moreover, the z-score was 1.16 (inactive) in assay [8], 1.16 (inactive) in assay [9] and 0.967 in assay [10]. Moreover, in [2], the composite z-score was 0.396.

In the case of `C=CCC(OC(C)=O)[C@@H]1[C@@H](N(Cc2ccc(-c3ccccc3)cc2)C(=O)Cc2ccc(OC)cc2)c2cc(OCCCO)ccc2N1C(=O)Cc1ccc2ccccc2c1` (stereo not given in full), the z-score in [1] was -0.59 (inactive); in assay [3] it was 0.747 (inactive); in assay [4], 0.314 (inactive); in assay [5] it was 0.198 (inactive); in assay [6], 0.186 (inactive); in assay [7] it was -0.185. Besides, the z-score in [8] is 0.304 (inactive); in [9], 1.09 (inactive); in assay [10], 1.35. Besides, in assay [2], the composite z-score is -0.0654.

Turning to `COCCOC(=O)N1C(=O)[C@@]2(c3cc(C#Cc4ccc(OC)cc4)ccc31)[C@H](c1ccc(OCCO)cc1)N1[C@H](c3ccccc3)[C@H](c3ccccc3)OC(=O)[C@H]1[C@@H]2C(=O)N1CCN(c2ncccn2)CC1`, the z-score in assay [1] was -0.0791 (inactive); in assay [3], 5.07 (inactive); in assay [4] it was 2.39 (inactive); in [5] it was 0.738 (inactive); in assay [6], 1.17 (inactive); in [7], -0.451. Moreover, the z-score in assay [8] was 0.938 (inactive); in assay [9], -1.34 (inactive); in assay [10], 0.656. Moreover, the composite z-score in assay [2] was determined as 0.042.

As to `CN(C)CCCCCCNC(=O)[C@@H]1C[C@@H]2C(=O)N[C@@H](Cc3ccccc3)C(=O)N2[C@@H]1c1ccc(O)cc1`, the z-score in assay [1] was -0.0959 (inactive); in [3], 1.85 (inactive); in assay [4], 0.596 (inactive); in [5], 2.42 (inactive); in assay [6], 0.228 (inactive); in assay [7] it was 0.594. The z-score in assay [8] is -0.745 (inactive); in [9] it was 0.262 (inactive); in assay [10], -0.632. Further, in assay [2], the composite z-score came out at 0.378.

With `O=C1OCCC/C=C\[C@H]2OC34C=CCN(Cc5ccccc5)C(=O)[C@H]3N(CCCO)C(=O)[C@@H]4C12` (stereo not given in full), the z-score was 0.616 (inactive) in [1]; 1.21 (inactive) in [3]; 0.486 (inactive) in assay [4]; -0.0156 (inactive) in assay [5]; 0.211 (inactive) in assay [6]; -0.506 in [7]. Further, the z-score was 1.76 (inactive) in assay [8], -1.71 (inactive) in assay [9] and 2.38 in [10]. The same compound returned a composite z-score in assay [2] of 0.042.

Take `COC(=O)[C@@]1(Cc2ccc(OC)cc2)[C@H]2c3cc(C(=O)N4CCCC4)n(CCN4CNCC4=O)c3C[C@H]2CN1C(=O)c1ccccc1`: the z-score was -0.82 (inactive) in assay [1]; 2.95 (inactive) in assay [3]; 0.0621 (inactive) in assay [4]; 0.775 (inactive) in assay [5]; 0.838 (inactive) in [6]; 0.287 in [7]. The z-score in assay [8] was 0.468 (inactive); in assay [9], -2.36 (inactive); in assay [10], -4.44. Besides, the composite z-score in assay [2] came to 1.86.

With `[N-]=[N+]=NCc1ccccc1C[C@]1(C(N)=O)COC(c2ccc(OCCCO)cc2)=N1`, the z-score in assay [1] was 2.84 (inactive); in [3], 15.3 (active); in assay [4], 1 (inactive); in assay [5], 1.68 (inactive); in [6], -0.185 (inactive); in assay [7] it was 2.31. Moreover, the figures for the z-score in assay [8], in assay [9] and in assay [10] were -1.48 (inactive), -0.0652 (inactive) and -1.07, respectively. Besides, the composite z-score in assay [2] amounted to 0.52.

For `CCCCN1CC=CC23O[C@@H]4C=CCCOC(=O)C4[C@H]2C(=O)N(CCCCCCO)[C@@H]3C1=O` (stereo not given in full), the z-score was -0.288 (inactive) in [1]; 0.371 (inactive) in assay [3]; 0.491 (inactive) in assay [4]; 0.711 (inactive) in assay [5]; 0.258 (inactive) in assay [6]; -0.493 in assay [7]. Besides, the z-score in assay [8] is 1.24 (inactive); in [9], -0.13 (inactive); in assay [10] it was 1.85. This compound also came in with a composite z-score in [2] of -0.147.

Regarding `C[N+](C)(C)CCCCCCNC(=O)[C@@H]1C[C@@H]2C(=O)N[C@@H](Cc3ccccc3)C(=O)N2[C@@H]1c1cccc(OCCO)c1`, the z-score in assay [1] was 1.49 (inactive); in assay [3] it was 10.1 (active); in [4], 1.34 (inactive); in [5], 1.42 (inactive); in [6] it was 0.349 (inactive); in assay [7] it was 0.0757. Moreover, the z-score in [8] was 1.39 (inactive); in [9], 1.66 (inactive); in [10] it was 1.05. Moreover, the composite z-score in assay [2] worked out at 0.0588.

Regarding `COc1ccc(CCNC(=O)[C@@]2(C)c3ccccc3C(=O)N(C(C)C)[C@H]2c2ccc(CO)cc2)cc1`, the z-score in assay [1] is 0.312 (inactive); in assay [3], 1.66 (inactive); in [4], 0.133 (inactive); in assay [5] it was 0.386 (inactive); in [6], -0.0145 (inactive); in assay [7], -0.441. The z-score in [8] was -1.12 (inactive); in assay [9] it was -0.479 (inactive); in assay [10] it was -0.224. The compound further came in with a composite z-score in [2] of -0.28.

For the compound `C=C[C@@H](COC(=O)OC(C)(C)C)N(Cc1ccc(OC)cc1)S(=O)(=O)c1ccc(Br)cc1`, the z-score was -1.13 (inactive) in assay [1]; 1.4 (inactive) in [3]; -0.0352 (inactive) in assay [4]; -0.856 (inactive) in [5]; -0.0871 (inactive) in [6]; -0.273 in [7]. Also, the z-score in [8] is -0.348 (inactive); in assay [9], 0.525 (inactive); in [10], -1.28. In assay [2], this compound yielded a composite z-score of -0.0094.
